This is a sample that favours compounds with a hit; in the whole collection about 12% have one here.
G9a inh = qHTS Assay for Inhibitors of Histone Lysine Methyltransferase G9a; Histone-lysine N-methyltransferase EHMT2 (Homo sapiens), Q96KQ7; G9a H3K9 monomethylation, AlphaScreen, 2 h; Potency, µM (top dose mostly 102 µM), without a hit: at the top dose activity, negative = inhibition, most hits filed as inhibitors; 350,000 tested, 8.8% active; AID 504332, 2011; also: % is scaled to controls: 0 for no effect and ±100 for the full control effect; nearly all actives have a fitted effect of over 75% in size
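Using a bead-based AlphaScreen, monomethylated H3K9 product from 2 h room-temperature reactions (G9a 20 nM, peptide 500 nM, SAM 20 uM) was detected with 0.5 ug/mL rabbit anti-H3K9me1 antibody.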
HP1b binding inh = HTS for Inhibitors of HP1-beta Chromodomain Interactions with Methylated Histone Tails. AlphaScreen HP1-beta / biotin-H3K9me3 peptide binding. AID 540317, 2011. Potency, µM (titrated, usually from 114 µM), without a hit: top-dose activity change, negative = inhibition, actives largely listed as inhibitors. 390,000 tested, 0.56% active; also: nearly all actives have a fitted effect of over 70% in size
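HP1-beta protein (50 nM final) preincubated 30 min at room temperature with biotinylated H3(1-18)K9me3 peptide (50 nM) in PBS pH 7.4, 0.01% Tween-20, then compound added for 30 min. AlphaScreen streptavidin donor/nickel chelate acceptor beads (10 ug/mL final), 30 min dark, luminescence read.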
Sfp PPTase inh = qHTS Assay for Inhibitors of Bacillus subtilis Sfp phosphopantetheinyl transferase (PPTase). AID 1490, 2009. Biochemical Sfp PPTase activity, qHTS. 310,000 tested, 3.5% active. 4'-phosphopantetheinyl transferase ffp (Bacillus subtilis), Q9F4F7. Potency, µM, without a hit: largest response in the series, negative = inhibition, most hits filed as inhibitors;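 also: the enzyme is Sfp with the accession as filed and its product quenches rhodamine fluorescence; 0% = enzyme reaction without inhibitor and -100% = no enzyme wells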
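Fluorescence-quenching assay with 15 nM Sfp, 5 uM rhodamine-CoA and 12.5 uM BHQ-2-labelled ybbR peptide in pH 7.6 Hepes/MgCl2 buffer. Enzyme was pre-incubated with compound for 15 min at room temperature. Rate was taken from the 30-min fluorescence change (525/598 nm).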
L3MBTL1 block = qHTS Assay for the Inhibitors of L3MBTL1. Lethal(3)malignant brain tumor-like protein 1 (Homo sapiens), Q9Y468. AlphaScreen L3MBTL1–H3K9me1 peptide binding. Potency, µM (titrated, usually from 57.1 µM), for the others: at the highest dose activity, negative = inhibition, most hits filed as inhibitors. 230,000 tested, 0.66% active; also: % is scaled to controls: 0 for no effect and ±100 for the full control effect; nearly all actives have a fitted effect of over 60% in size
Target sequence (Q9Y468 whole entry, looked up): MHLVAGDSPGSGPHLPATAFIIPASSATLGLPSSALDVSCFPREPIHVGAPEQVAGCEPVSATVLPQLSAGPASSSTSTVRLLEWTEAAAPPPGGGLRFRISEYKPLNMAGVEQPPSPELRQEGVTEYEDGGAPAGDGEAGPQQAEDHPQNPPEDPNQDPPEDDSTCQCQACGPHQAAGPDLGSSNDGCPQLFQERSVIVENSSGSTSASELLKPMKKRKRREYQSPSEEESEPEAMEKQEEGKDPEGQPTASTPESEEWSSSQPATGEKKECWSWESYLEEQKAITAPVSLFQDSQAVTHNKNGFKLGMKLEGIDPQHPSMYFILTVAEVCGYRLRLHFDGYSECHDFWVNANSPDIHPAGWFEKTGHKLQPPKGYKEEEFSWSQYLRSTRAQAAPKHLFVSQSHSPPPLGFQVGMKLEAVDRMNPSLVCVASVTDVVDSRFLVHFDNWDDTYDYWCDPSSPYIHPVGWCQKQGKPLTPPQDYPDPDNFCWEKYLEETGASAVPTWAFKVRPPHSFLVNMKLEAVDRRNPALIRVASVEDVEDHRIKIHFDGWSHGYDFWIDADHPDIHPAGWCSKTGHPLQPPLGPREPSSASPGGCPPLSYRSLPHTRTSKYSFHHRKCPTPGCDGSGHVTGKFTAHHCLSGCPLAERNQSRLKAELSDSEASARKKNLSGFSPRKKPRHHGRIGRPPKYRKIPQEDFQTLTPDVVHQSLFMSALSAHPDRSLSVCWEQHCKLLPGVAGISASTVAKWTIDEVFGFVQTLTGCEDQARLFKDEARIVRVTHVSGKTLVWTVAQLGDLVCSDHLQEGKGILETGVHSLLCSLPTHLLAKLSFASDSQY
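AlphaScreen proximity signal between nickel-chelate acceptor and streptavidin donor beads (final 10 ug/mL) reports binding of 50 nM L3MBTL1 to 75 nM biotin-H3 K9me1 peptide; complex incubated with compounds 30 min at room temperature; cefsulodin titration as control.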
BAZ2B inh = qHTS Assay for Inhibitors of BAZ2B; Potency, µM (series often up to 114 µM), for inactives: at the top dose activity change, negative = inhibition, most hits filed as inhibitors; 360,000 tested, 4.4% active; Bromodomain adjacent to zinc finger domain protein 2B (Homo sapiens), Q9UIF8; AlphaScreen BAZ2B-H3K14Ac peptide displacement; also: % is scaled to controls: 0 for no effect and ±100 for the full control effect; nearly all actives have a fitted effect of over 60% in size
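Compounds, titrated to a top concentration of 110 uM, were incubated 30 min at room temperature with preformed BAZ2B/acetyl-K14 H3 peptide complex (50 nM each). Proximity signal was measured by AlphaScreen after 20 min with beads.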
JMJD2A Tudor inh = qHTS Assay for Inhibitors of JMJD2A-Tudor Domain; 390,000 tested, 4.4% active; AID 504339, 2011; AlphaScreen JMJD2A-Tudor / H3K4me3 peptide binding; Potency, µM (top dose mostly 114 µM), for inactives: top-dose activity change, negative = inhibition, actives largely listed as inhibitors; also: % is scaled to controls: 0 for no effect and ±100 for the full control effect; nearly all actives have a fitted effect of over 50% in size
Active calls of the source: *; ? = inconclusive; . = no result given; ! = a repeat was not active; [ ] = remark or other dose. Calls follow the shape of the dose curve; as a rule, active = well fitted curve in the direction sought with a large enough effect; inconclusive = small, poorly fitted or top-dose-only effect, or another doubt; inactive = no such curve, though single readings can be large; an effect the other way counts as inactive or inconclusive. Potency is read from the fitted curve at half-maximal effect.

SMILES | G9a inh | HP1b binding inh | Sfp PPTase inh | L3MBTL1 block | BAZ2B inh | JMJD2A Tudor inh
COc1ccccc1/C=C1\SC(=S)N(NS(=O)(=O)c2ccccc2)C1=O | -11%[2.33 µM] | 14% | -14% | . | ? | -30%
COc1ccc(C(=O)CN2C3=NCCCN3c3ccccc32)cc1OC | 45µM* | 10% | 7% | 1% | -6% | -12%
O=S(=O)(c1cccs1)N1CN(Cc2ccc(F)cc2)c2nc3ccccc3nc21 | 17%[59 µM] | -2% | 2% | -12% | ? | ?
CSc1ccccc1C(=O)C1CCCN(C(=O)CCc2cccnc2)C1 (stereo unspecified) | -3% | 45% | 17% | 3% | -3% | -9%
COc1ccc(NC2CC(=O)N(c3ccc(C(=O)O)cc3)C2=O)cc1 (stereo unspecified) | 50µM* | 31% | 14% | 0% | -21% | -14%
O=C1Nc2ccccc2/C1=N\c1sc2c(c1C(=O)Nc1ccccc1)CCCC2 | 13µM* | 3% | 4% | 16%[11.4 µM] | -25% | ?
CCOc1ccc(NC(=O)CN(C)C(=O)CN2C(=O)NC3(CCCC3)C2=O)cc1OCC | 56µM* | -11% | . | -2% | -6% | -14%
COc1ccc(C(C#N)=C2C=CC(=NO)C=C2)cc1 | 2.2µM* | 40µM* | 25µM* | . | 14µM* | 16µM*
Cc1ccc(C(=O)NC2CC3CCCC(C2)N3C(=S)NCc2ccco2)cc1 (stereo unspecified) | ? | -20% | 45µM* | -7% | -27% | -24%
C=CCSc1nc2ccccc2n1C(=O)/C=C/c1cc(OC)c(OC)c(OC)c1 | -9% | 20% | -15% | 0% | -2% | -17%
CCSc1nnc(NC(=O)c2ccccn2)s1 | ? | 61% | 13% | -10%[11.4 µM] | 6.3µM* | 8.9µM*
CC(=O)N1C(=O)/C(=C2\SC(=S)N(c3c(C)n(C)n(-c4ccccc4)c3=O)C2=O)c2ccccc21 | 4µM* | ? | -28% | 4% | -34% | -20%
CCOC(=O)c1c(NC(=O)c2ccc(S(=O)(=O)N3CCC(C)CC3)cc2)sc2c1CCN(C)C2 | -24%[59 µM] | 28% | . | . | -2% | -34%
COc1cccc(NC(=O)C2CCN(S(=O)(=O)c3ccc4[nH]c(=O)ccc4c3)CC2)c1 | 31% | 18% | 9% | -3% | 0% | -18%
O=C(O)CSCC(=O)Nc1ccc(-c2nc3ccccc3s2)cc1 | 45µM* | 9% | ? | -5% | -1% | -30%
CCCCN1C(=O)c2ccccc2C1C(=O)NC1CCCC1 (stereo unspecified) | 11%[59 µM] | 3% | 18% | 5% | 6% | -4%
COc1ccc(CCN(C)Cc2ccc(C(=O)Nc3ccccc3)cc2)cc1OC | . | 25% | -5% | . | -13% | -18%
COc1cc2[nH]c(=S)n(NC(=O)CC(C)C)c(=O)c2cc1OC | 4µM* | -2% | ? | . | ? | 3.5µM*
CCCC(=O)Nc1ccc(-c2csc(N/N=C\c3ccncc3)n2)cc1 | . | 25% | 25µM* | . | ? | -19%
O=C(NCc1ccccc1)[C@]1(C(F)(F)F)C[C@H](CCC2CCCCC2)CCCO1 | . | 85% | 3% | . | . | 41%
O=C(CN1CCCC1)Nc1ccc(F)c(Cl)c1 | . | -21% | -10% | . | ? | 22µM*
CCc1ccc2c(CN3CCC(C(=O)OC)CC3)cc(=O)oc2c1 | 50µM* | 45% | 2% | . | 1% | -14%
COc1cccc(CNC(=O)C2CCN(c3nnc(-n4c(C)ccc4C)s3)CC2)c1 | 1%[59 µM] | 27% | . | . | -11% | -26%
CCOc1ccccc1N(C)C(=O)Cn1cnc2onc(-c3ccc(F)cc3)c2c1=O | -17%[59 µM] | 30% | . | . | 12%[57.1 µM] | -7%
Cc1ccc(COC(=O)c2cccc(S(=O)(=O)N3CCCCC3)c2)cc1 | 95% | 83% | . | 33% | 34% | 41%
COc1ccc(NC(=S)c2ccc(N(C)C)cc2)cc1 | 25µM* | ? | 5% | -15% | -26% | -11%
S=c1nc(-c2cc(Cl)ccc2Cl)[nH][nH]1 | 1.6µM* | ? | 50µM* | 16% | -23% | 5µM*

Screening results as filed in PubChem.
